D1 antag: blocks dopamine activation of the human D1 receptor. activity change, negative = inhibition, % at 10 µM. 3.2% of 360,000 active. HEK293 TREx D1 cells, calcium flux, dopamine EC80; stronger effect = lower value; in the data active = activity change below about -30%
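Tetracycline-induced HEK293 Trex D1 cells, force-coupled to calcium, dye-loaded; compounds added and read 180 s, then EC80 dopamine added and calcium flux tracked kinetically another 180 s.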
TRHR agonist: agonists of human TRH receptor; P34981; TRHR cells, calcium flux fluo-8, FDSS agonist mode; activation, % at 2 µM; 0.18% of 360,000 active; AID 493084
Target sequence (P34981 whole entry, looked up): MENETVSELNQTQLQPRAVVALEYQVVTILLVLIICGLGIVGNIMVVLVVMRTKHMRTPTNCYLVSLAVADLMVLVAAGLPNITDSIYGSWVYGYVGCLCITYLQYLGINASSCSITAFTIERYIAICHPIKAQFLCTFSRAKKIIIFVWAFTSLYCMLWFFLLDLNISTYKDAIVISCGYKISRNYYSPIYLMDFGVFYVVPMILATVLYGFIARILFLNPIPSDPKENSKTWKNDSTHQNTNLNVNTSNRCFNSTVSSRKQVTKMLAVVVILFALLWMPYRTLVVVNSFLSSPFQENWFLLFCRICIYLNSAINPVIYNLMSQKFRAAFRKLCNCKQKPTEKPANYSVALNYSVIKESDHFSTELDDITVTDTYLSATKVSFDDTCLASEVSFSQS
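Agonist-mode FDSS calcium read (Ex 480/Em 530, 1 s cycles) in 1536-well TRHR cells with fluo-8 dye, after 10-cycle baseline and 23 nL compound addition; TRH at EC20 (10 nM final) added afterwards for the enhancer phase.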
D1 PAM: human D1 dopamine receptor positive modulation | P21728 | AID 504651 | potentiation, % at 10 µM | HEK293 TREx D1 cells, calcium flux, dopamine EC20 potentiation | 0.036% of 360,000 active; in the data active = potentiation above about 30%
D1 agonist: agonists of human D1 dopamine receptor | P21728 | HEK293 T-REx D1 cells, calcium flux, agonist mode | activation, % at 2 µM | 1% of 360,000 active | AID 504660
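Tetracycline-induced HEK293 TREx D1 cells, force-coupled to calcium signalling, were dye-loaded with a no-wash calcium kit. Compound was pin-added after a 10 s baseline. Fluorescence was read kinetically at 1 cycle/s for 180 s, with calcium rises flagged as agonism.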
TRHR PAM: allosteric enhancers of human TRH receptor. AID 493056. TRHR cells, fluo-8 calcium fluorescence, EC20 TRH enhancement. P34981. enhancement, % at 2 µM. 0.66% of 360,000 active; in the data active = enhancement above about 30%
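Enhancer read-out: after compound pinning and an initial kinetic agonist-mode read, an EC20 of TRH (10 nM final) was injected and fluo-8 calcium signal (Ex 480/Em 530) followed at 1 s/cycle for 100 cycles in TRHR-expressing cells.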
Large screens that a line does not name were inactive. An excerpt weighted towards active compounds, which were near 4.7% of everything screened. Rule as the data show it, unless noted: active = activation above about 30%; inactive = the rest.

COc1ccc(S(=O)(=O)c2cnc3ccc(Cl)cc3c2N2CCCCC2C)cc1 (stereo not drawn)	none
CCCn1c2ccccc2c2cnn(CC(=O)N(C)c3ccc(F)cc3)c(=O)c21	none
Cc1ccc(-c2nc3ccccc3o2)cc1NC(=O)c1cccc2c(Cl)cccc12	none
COc1ccc(Cl)cc1NC(=O)Cn1cnc2c1c(=O)n(C)c(=O)n2C	none
O=C(CSc1nnc(N2CCCC2)n1-c1ccccc1Cl)N1CCN(c2ccccn2)CC1	D1 antag -52.3
N/C(=N\OC(=O)COc1ccc2ccccc2c1)c1ccccn1	D1 antag -53
Oc1[nH]c2ccccc2c1N=NC(=S)NCC1CCCO1 (stereo not drawn)	D1 antag -45
Cc1ccc(S(=O)(=O)NCC(=O)OC(C(=O)c2ccccc2)c2ccccc2)cc1 (stereo not drawn)	none
CCN1C(C(=O)c2ccccc2)=C(OC(=O)COc2ccc(C)cc2)c2ccccc2S1(=O)=O	none
CSc1ccccc1NC(=O)C1=CC(c2ccc3c(c2)OCO3)=NS(=O)(=O)N1C	none
N/C(=N\OC(=O)c1cccc(Cl)c1)c1ccccn1	D1 antag -38
COc1cccc(C2=NN(S(C)(=O)=O)C(c3cn(-c4ccccc4)nc3-c3cccs3)C2)c1 (stereo not drawn)	D1 antag -39
Cc1cccc(CCNc2ncnc3onc(-c4ccc(Cl)cc4)c23)c1	none
COc1ccc(-c2cn3c(C)c(C(=O)Nc4cccc(C)n4)sc3n2)cc1	D1 antag -59
COc1ccc(C(=O)Oc2cc(-c3ccc(OC)c(OC)c3)cc(=O)c3c(C)oc(C)c23)cc1	none
CCCC(=O)Nc1ccc(C(=O)NCCc2ccc(F)cc2)cc1	TRHR PAM 34.1
O=C(OCCOc1cccc(Cl)c1)c1ccc(F)c(S(=O)(=O)N2CCOCC2)c1	none
O=C(Nc1c2c(nc3ccccc13)CCCC2)c1ccccc1Cl	none
CCCCC(CC)CNC(=O)CCS(=O)(=O)c1cccc2nonc12 (stereo not drawn)	D1 antag -56
c1ccc(CCCNc2ncnc3nc[nH]c23)cc1	D1 antag -57, D1 agonist 193
CC(C)Oc1ccccc1OCCCOc1cccc2cccnc12	D1 antag -48
CC(C)CN1CCC(=O)N([C@H](CSc2ccc(Br)cc2)c2ccccc2)CC1	D1 antag -44
COCCNC(=O)CN(c1cc(C(F)(F)F)ccc1Cl)S(C)(=O)=O	none
c1ccc(-n2ncc3c(NCCN4CCCCC4)ncnc32)cc1	none
Cc1ccc(CSC2=Nc3ccccc3C3=NC(CCC(=O)N4CCN(c5ccccc5)CC4)C(=O)N23)cc1 (stereo not drawn)	none
CC1=C(C(=O)Nc2cccnc2)C(c2cccc(O)c2)n2nc(SCc3ccccc3)nc2N1 (stereo not drawn)	none
Cc1ccc(NC(=O)N2CCC(CN3CCCCCC3)CC2)c(Cl)c1	none
CCOC(=O)c1cc2sccc2n1CC(=O)OC	none
Cc1ccc(OCc2cc(C(=O)N(CCO)Cc3cccs3)no2)cc1C	D1 antag -45
COc1ccc(S(=O)(=O)N2CCCC(C(=O)NCCC(C)C)C2)cc1 (stereo not drawn)	D1 antag -30
Cc1[nH]n(-c2ccccc2)c(=O)c1/C=N/c1ccccn1	none
CCOc1ccc(CNC(=O)Cn2cc3c(n2)-c2c(oc(C(=O)N4CCOCC4)c2C)CC3)cc1	none
OC(CNC1CCCCC1)COCCOc1ccc(Br)cc1 (stereo not drawn)	D1 antag -30, D1 agonist 48
Cc1cc(C)cc(NC(=O)Cn2cc3c(n2)CCCCC3)c1	D1 agonist 51
COc1ccc(C)cc1NC(=O)COCc1cc(-c2ccc(F)cc2)on1	none
CCOC(=O)Cc1sc(N)nc1C	none
CCOC(=O)c1cccnc1SCC(=O)N(C)c1ccccc1	D1 antag -44
CNCC[C@@H](Oc1ccc(C(F)(F)F)cc1)c1ccccc1	D1 agonist 46 (no result: D1 antag, D1 PAM)
CN(C)c1ccc2c3c(cccc13)C(=O)N(c1ccccc1)C2=O	none
O=c1oc2c(CN3CCCC3)c(O)ccc2cc1-c1ccccc1	none
O=C(COC(=O)c1n[nH]c2ccccc12)NCCc1ccc(Cl)cc1	D1 antag -30 (no result: D1 PAM)
CCc1cccc(-n2c(=O)c3cccnc3n2CC(=O)NCc2ccccc2)c1	none
Cc1ccccc1C(=O)Nc1cccc(-c2ccc(N3CCOCC3)nn2)c1	D1 antag -37
Cc1ccc(Cn2c(=O)c3cccnc3n(Cc3ccc(C)cc3)c2=O)cc1	D1 antag -30
COc1ccc(N2CCOCC2)c(NC(=O)c2ccc3c(c2)OCO3)c1	TRHR PAM 37.8
CCN(CC(=O)NCc1cccs1)C(=O)/C=C/c1cc(OC)ccc1OC	D1 antag -67.3
COc1ccc(C(=O)Nc2ccc(C(=O)Nc3cccc(C)c3)cc2)cc1	D1 antag -30.6
CC(=O)Nc1ccc(S(=O)(=O)Nc2cccc(N(C)S(C)(=O)=O)c2)cc1	none
Cc1ccc(C2C=C(c3ccc(Cl)cc3)Nc3nc(NC(=O)c4ccco4)nn32)cc1 (stereo not drawn)	none
CC(=O)N(/N=C1\Sc2ccccc2C1=O)c1ccccc1C	none
CCOC(=O)c1ccccc1NC(=O)c1cnc(N2CCOCC2)c2ccccc12	none
COc1ccc2c(c1)c1c(c(=O)n(-c3cc(Cl)ccc3C)c(=O)n1CC(=O)N1CCCC1)n2C	none
Cc1cc(C)c(S(=O)(=O)NCc2ccc3c(c2)OCO3)c(C)c1	D1 antag -36
COc1ccc(CNC(=O)c2ccc3c(c2)N(Cc2c(F)cccc2Cl)C(=O)CS3)cc1	none
Cc1cccc(Nc2nc(-c3c(C)nc4ccccn34)cs2)c1	D1 antag -46
Cc1ccc(NC(=O)COc2coc(CN3c4ccccc4CC3C)cc2=O)c(C)c1 (stereo not drawn)	none
Cc1ccc(-n2nc(C(=O)N(C)c3ccccc3Cl)c3c4ccccc4n(C)c3c2=O)cc1	TRHR agonist 55.8
CCOc1ccc(S(=O)(=O)Nc2nc3ccccc3nc2-n2ccc(=NC(=O)c3cccs3)cc2)cc1	D1 antag -33, D1 agonist 72
COC(=O)CSc1n[nH]c(-c2cccnc2)n1	D1 antag -34
S=C(Nc1ccccc1Cl)NC1CC2CCCC(C1)N2C1CC1 (stereo not drawn)	D1 antag -54
O=C(O)CCc1nn2cc(-c3ccccc3)nc2[nH]c1=O	D1 antag -79
O=C(Nc1ccc(Oc2cccc(C(F)(F)F)c2)nc1)c1ccccc1	none
Cn1cc(C=C2C(=O)OC3(CCCCC3)OC2=O)c2ccccc21	D1 antag -30

Compound activity as filed in PubChem BioAssay.
